According to PMC4336329 (PLoS ONE, 2015):
Out of some 310,000 compounds screened, about 14,000 (4.5%) showed an effect of 50% or more. The effect is printed as a negative number. The entries come from a sample that favours strong results as a whole.

The compounds below were run against human ether-à-go-go-related gene (hERG) potassium channel (human, UniProt Q12809) (assay: primary screen, population patch clamp on CHO cells stably expressing hERG; higher = less effect of the substance).
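Note: peak tail current of the secondary pulse compared with the same well before compound.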

human ether-à-go-go-related gene (hERG) potassium channel, sequence (Q12809 whole entry, looked up): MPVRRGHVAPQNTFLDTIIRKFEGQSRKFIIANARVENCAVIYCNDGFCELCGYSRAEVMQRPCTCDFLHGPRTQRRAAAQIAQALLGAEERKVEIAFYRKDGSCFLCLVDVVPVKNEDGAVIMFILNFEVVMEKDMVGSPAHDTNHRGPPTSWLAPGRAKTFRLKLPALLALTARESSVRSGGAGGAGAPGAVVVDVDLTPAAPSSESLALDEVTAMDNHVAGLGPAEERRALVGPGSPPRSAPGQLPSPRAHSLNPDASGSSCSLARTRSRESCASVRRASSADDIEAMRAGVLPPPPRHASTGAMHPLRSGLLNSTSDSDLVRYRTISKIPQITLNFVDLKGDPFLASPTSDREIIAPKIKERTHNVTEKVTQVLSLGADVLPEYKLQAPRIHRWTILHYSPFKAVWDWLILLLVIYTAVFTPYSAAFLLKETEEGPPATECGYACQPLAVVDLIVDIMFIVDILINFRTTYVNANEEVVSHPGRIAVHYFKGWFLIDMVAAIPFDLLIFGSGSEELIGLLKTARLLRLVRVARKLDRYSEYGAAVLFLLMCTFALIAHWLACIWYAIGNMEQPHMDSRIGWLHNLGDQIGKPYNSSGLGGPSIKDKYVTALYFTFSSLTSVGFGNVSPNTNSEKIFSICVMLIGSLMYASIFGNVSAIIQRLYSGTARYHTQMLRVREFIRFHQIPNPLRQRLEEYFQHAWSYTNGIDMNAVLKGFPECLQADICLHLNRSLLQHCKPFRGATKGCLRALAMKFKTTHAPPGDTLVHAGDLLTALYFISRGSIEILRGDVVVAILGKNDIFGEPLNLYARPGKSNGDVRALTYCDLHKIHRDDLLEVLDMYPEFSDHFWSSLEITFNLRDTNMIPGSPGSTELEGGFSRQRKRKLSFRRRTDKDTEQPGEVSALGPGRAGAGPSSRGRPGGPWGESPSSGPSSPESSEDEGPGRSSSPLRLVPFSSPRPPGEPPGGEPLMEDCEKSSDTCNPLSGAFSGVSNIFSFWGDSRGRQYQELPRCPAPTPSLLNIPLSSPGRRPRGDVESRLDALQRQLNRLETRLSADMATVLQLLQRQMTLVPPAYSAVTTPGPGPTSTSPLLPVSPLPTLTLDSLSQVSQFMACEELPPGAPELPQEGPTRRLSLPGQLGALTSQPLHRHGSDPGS

| SMILES | hERG current change (%, negative = inhibition) at 10uM [%] |
| --- | --- |
| C/C(=N\Nc1ncc(Cl)cc1Cl)c1ccc(OC(F)F)cc1 | -50.2 |
| CCOc1ccc(S(=O)(=O)NCCC(=O)OC(C)C(=O)N2CCc3ccccc32)cc1 (centres unmarked) | -22.6 |
| Cc1ccc(C(NC(=O)c2ccccc2S(C)(=O)=O)c2ccccc2)cc1 (centres unmarked) | -30.3 |
| Cc1cccc(N2CCN(C(=O)c3ccc(CS(=O)Cc4ccc(Cl)cc4)o3)CC2)c1C (centres unmarked) | -57 |
| O=C(NCc1ccc(Cl)cc1)C(=O)NCC1OCCN1S(=O)(=O)c1ccc2c(c1)OCCO2 (centres unmarked) | -7.02 |
| COc1cc(SC)ccc1C(=O)Nc1ccc(Br)cn1 | 14.4 |
| COc1ccc(OC)c(CNn2c(-c3cccc(C)c3)nc3ccccc3c2=O)c1 | 6.92 |
| O=C(Cc1ccc(Cl)cc1)Nc1ccc(N2CCCC2)cc1 | 17.3 |
| COc1ccc(S(=O)(=O)N(CC(=O)NCc2cccnc2)c2ccc(C)cc2)cc1OC | -10 |
| CCN(CC)c1ccc(C2C(C(=O)OCCOC(C)C)=C(C)NC3=C2C(=O)CCC3)cc1 (centres unmarked) | -12.3 |
| CCN(c1ccc(NC(=O)COC(=O)CCC(=O)c2ccc(F)cc2)cc1)C(C)C | -4.95 |
| COc1cc(/C=C2\C(=N)N3N=C(S(C)(=O)=O)SC3=NC2=O)ccc1OS(=O)(=O)c1ccc(C)cc1 | 6.9 |
| CC(=O)Nc1ccc(NC(=O)CN2CCN(c3ccccn3)CC2)cc1 | 13.3 |
| O=C1CC(c2ccccc2)CC(O)=C1C=NCCN1CCN(Cc2ccccc2)CC1 (centres unmarked) | -63.1 |
| CCOc1ccccc1-c1nnc(CS(=O)(=O)c2ccccc2)o1 | -52.5 |
| CC(NCC(O)COc1ccccc1)C1COc2ccccc2O1 (centres unmarked) | -46.7 |
| CC(OC(=O)c1cccc(S(=O)(=O)Nc2ccccc2F)c1)C(=O)NCc1ccc2c(c1)OCO2 (centres unmarked) | 12.8 |
| Cl.O=C(/C=C/c1ccccc1)N1CCN(CC(O)COc2ccccc2)CC1 (centres unmarked) | -69.7 |
| CC(=O)N1CCN(c2cc(N3CCCC3)c(F)cc2[N+](=O)[O-])CC1 | 5.05 |
| COc1ccc(C2C(C#N)=C(/N=C/N3CCOCC3)OC3=C2C(=O)CC(C)(C)C3)cc1OC (centres unmarked) | -13.5 |
| C[C@@H](CN1C2=NC[C@H](Cc3ccccc3)N2C[C@H]1Cc1ccc(O)cc1)NC(=O)CCC1CCCCC1 | -71.2 |
| C/C(=N\Nc1nccnc1Cl)c1ccc([N+](=O)[O-])cc1 | -4.09 |
| c1csc(-c2nc3ccccn3c2NC2CCCCC2)c1 | 8.81 |

| SMILES | hERG current change (%, negative = inhibition) at 10uM [%] |
| --- | --- |
| O=C(O)C(=O)O.c1ccc(Cc2ccc(OCCCNC3CCCC3)cc2)cc1 | -58.9 |
| Cc1cc(C(=O)N2CCCC(N3CCN(c4ccccc4C)CC3)C2)nc(C)n1 (centres unmarked) | 4.27 |
| O=C(NCCC1=CCCCC1)C1CCCN(S(=O)(=O)c2ccc(F)cc2)C1 (centres unmarked) | 19.6 |
| Cc1cccc(N2CCN(C(=O)CC(NC(=O)c3ccccc3)c3ccccc3)CC2C)c1 (centres unmarked) | -47.1 |
| Cc1sc2ncn(CC(=O)NCCCC(=O)N3CCN(c4ncccn4)CC3)c(=O)c2c1C | 7.64 |
| COc1ccc(CCNC(=O)CSc2nc(=O)n3cccc(C)c3n2)cc1OC | 15.8 |
| COc1ccc(CNC2CCCc3ccccc32)cc1OC.O=C(O)C(=O)O (centres unmarked) | -25.3 |
| CCC(C)C1Nc2ccc(C(=O)NCCc3ccc(OC)c(OC)c3)cc2NC1=O (centres unmarked) | 20.4 |
| O=C(c1cc([N+](=O)[O-])ccc1N1CCOCC1)N1CCN(S(=O)(=O)c2cc(Cl)ccc2Cl)CC1 | -32.3 |
| COc1cccc(C(=O)Nc2nc3ccccc3s2)c1 | 4.88 |
| CCOCCCn1c(SCC(=O)Nc2ccc(NC(C)=O)cc2)nc2ccccc2c1=O | 7.29 |
| CC(C)C[C@@H](CO)N1CCN(CC(C)C)CCC1=O | 4.64 |
| CN1CCC(=O)N([C@H](CC#N)c2ccccc2)CC1 | 16.2 |
| COC(=O)CSc1nc2nc(C)cc(C)n2n1 | 4.29 |
| CCn1c(=O)c(C(=O)CN2c3ccccc3CC2C)c(N)n(Cc2ccccc2)c1=O (centres unmarked) | 3.42 |
| CCn1c(SCc2nc(-c3ccc(Cl)cc3)no2)nnc1-c1ccco1 | -62 |
| O=C(CN1C(=O)/C(=C/c2ccco2)SC1=S)Nc1ccc(O)c(C(=O)O)c1 | 25.2 |
| Cc1ccc(NC(=O)c2ccc(N3CCCC3=O)cc2)cc1S(=O)(=O)N1CCCCC1 | -3.33 |
| Cc1ccc(-n2nc3c(=O)n(CCCC(=O)NCc4cccc(F)c4)nc(C)c3c2C)cc1 | -21.7 |
| COC1CCCCC1NCCc1ccccc1.O=C(O)C(=O)O (centres unmarked) | -0.725 |
| O=C(NCC1CCCN(Cc2ccc3nonc3c2)C1)c1cccc(C(F)(F)F)c1 (centres unmarked) | -61.5 |
| Cc1ccc(NC(=S)N(CCCN2CCOCC2)Cc2ccco2)cc1C | -31.9 |
| O=C(COc1coc(CN2CCc3ccccc3C2)cc1=O)Nc1cccc([N+](=O)[O-])c1 | 2.89 |

| SMILES | hERG current change (%, negative = inhibition) at 10uM [%] |
| --- | --- |
| Cc1ccc(C(=O)Nc2cccnc2)cc1Cl | 4.54 |
| O=C(N/N=C/c1ccc(OC(=O)c2cccs2)cc1)c1ccc(F)cc1 | 10 |
| Cc1ccccc1NC(=O)CN1CCN(C(=O)c2ccco2)CC1 | -29.4 |
| CC(C)(C)NCc1cc(Cl)ccc1OCc1cccs1.Cl | -32.5 |
| Cc1ncc(CN2CCCC(C(=O)Nc3ccc(-c4ccco4)cc3)C2)n1C (centres unmarked) | -59.6 |
| O=C(/C=C/c1ccccc1)N/C(=C/c1ccccc1)C(=O)NCCCO | -7.96 |
| O=C(CCc1nc2sc3c(c2c(=O)[nH]1)CCCC3)N1CCN(c2ccccc2)CC1 | 2.7 |
| O=C(NCCNS(=O)(=O)c1ccccc1)N1CCOCC1 | 18.3 |
| CN(C)c1ccc(NC(=O)C2C3C=CC(C3)C2C(=O)O)cc1 (centres unmarked) | 7.65 |
| CC(C(=O)Nc1ccccc1)N(C)Cc1cccs1 (centres unmarked) | 8.67 |
| Cl.Clc1ccc2nc3c(c(-c4ccccc4)c2c1)CNCC3 | -37.3 |
| COc1ccc(OC)c(/C=N/NC(=O)CSc2nnc(C)n2-c2ccccc2)c1 | -12.4 |
| CCOc1ccc(Cl)cc1CNCCNCCO.Cl | 24.3 |
| CC(NC(=O)CCCn1cc([N+](=O)[O-])cn1)c1ccccc1 (centres unmarked) | -3.6 |
| CC1CCN(CCOc2cccc(Br)c2)CC1.O=C(O)C(=O)O | -20.3 |
| CCOc1ccc(N2CC(C(=O)NCCc3ccccc3)CC2=O)cc1 (centres unmarked) | -29.6 |
| CCn1cc(CN2CCCC(C(=O)Nc3cccc(-c4cc5ccccc5[nH]4)c3)C2)c(C)n1 (centres unmarked) | -14.4 |
| Cc1ccc(C)c(NC(=O)C2C3CCCC2C3c2ccccc2)c1 (centres unmarked) | 6.75 |
| O=C(Nc1ccccc1C(F)(F)F)C1CCN(C(=O)c2cccs2)CC1 | 10.5 |
| Cc1ccc(C(C(=O)NC2CCCC2)N(C(=O)CNC(=O)c2cccs2)c2cccnc2)o1 (centres unmarked) | -11.1 |
| COc1ccc(NC(=O)CSc2nnc(-c3ccoc3C)n2CC2CCCO2)cc1 (centres unmarked) | -5.04 |
| COc1ccc(-c2csc(N3CCN(S(=O)(=O)c4ccc5c(c4)NC(=O)CO5)CC3)n2)cc1 | 17.2 |
| Cc1cc(C)cc(Oc2ccc(-c3nnc(-c4ccccc4)o3)cc2[N+](=O)[O-])c1 | 7.94 |

| SMILES | hERG current change (%, negative = inhibition) at 10uM [%] |
| --- | --- |
| Cc1cc(Br)ccc1NC(=O)CNC(=O)Cc1ccc(S(=O)(=O)N2CCOCC2)s1 | -33.8 |
| COc1cccc(N2CCN(C(=O)Nc3ccc4c(c3)NC(=O)CO4)CC2)c1 | -75.8 |
| Cc1cccc[n+]1CCCCCCCCCC[n+]1ccccc1C.[Br-] | 37.8 |
| Cc1c(C(=O)N2CCN(C(=O)c3ccco3)CC2)sc2nc(-c3ccc(F)cc3)cn12 | -76.9 |
| Cc1cc(Cl)cc(C)c1OCCCCCn1ccnc1 | -28.1 |
| COc1ccccc1N1CCN(Cc2ccccc2Cl)CC1 | -23.5 |
| Cc1ccc(S(=O)(=O)N2CCN(CC(=O)N(CC(C)C)c3c(N)n(CC(C)C)c(=O)[nH]c3=O)CC2)c(C)c1 | 12.7 |
| Cc1cc(=O)oc2cc(OCCCC[n+]3ccccc3)ccc12.[Br-] | 4.72 |
| Cc1ccc(S(=O)(=O)Nc2ccc(S(=O)(=O)Nc3cc(C)nc(C)n3)cc2)cc1 | 23.3 |
| O=C1CCN(S(=O)(=O)c2cc(C(F)(F)F)ccc2Cl)CC1 | -1.34 |
| c1cnc2ccc(C(c3nnnn3C3CCCCC3)N3CCN(C4CCCCC4)CC3)cc2c1 (centres unmarked) | -78.8 |
| O=C(Nc1cc(F)ccc1F)C1CCCN(c2ncnc3c2nc2n3CCCCC2)C1 (centres unmarked) | -59.5 |
| COC(=O)[C@H]1Cc2c([nH]c3ccccc23)[C@H](c2ccccc2)N1 | 5.76 |
| O=C(Nc1ccccc1Cl)OC1CCCCC1 | 22.7 |
| CSc1cccc(CN2CCC(n3nccc3NC(=O)C3CC3)CC2)c1 | -51.4 |
| Cc1nc(SCC(=O)O)c(C#N)c2c1CCCC2 | -10.9 |
| COCCn1c(SCC(=O)Nc2ccc(S(=O)(=O)N3CCOCC3)cc2)nc2ccccc21 | -58.8 |
| O/N=C1\CCCc2c1nc(-c1ccccc1F)n2O | 26.1 |
| O=C(CF)NC(Nc1cccc2cccnc12)C(Cl)(Cl)Cl (centres unmarked) | -5.95 |
| N#CC[n+]1cc(-c2ccc(Cl)cc2)n2c1CCC2.[Cl-] | 5.21 |
